Consider 59 molecules from PubChem BioAssay AID493232 (The Scripps Research Institute Molecular Screening Center, 2011).

Structures are written as SMILES. The campaign covered roughly 1,800 compounds. About 860 (48%) were called active. The set was probably picked from earlier hits. These entries were drawn from the full list. A number with no mark means an inactive call. Cut-off read from the data, not from the text of the source: active = inhibition above about 17%; inactive = the rest.

This assay is described as follows: CHO-K1 parental line HTRF response – cell-based, counter-screen for OX1R antagonist project (AID 493232).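 Note: 0% = agonist challenge with vehicle and 100% = vehicle alone without agonist.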 The conditions noted are these: parental CHO-K1 cells, HTRF counterscreen; at 6.6 µM; stronger effect = higher value.
For `COc1ccc(N2CC(C(=O)NCCN3C(=O)S/C(=C\c4cccnc4)C3=O)CC2=O)c(OC)c1` (centres undefined), the inhibition is 56.9% (active).

Regarding `CCOc1ccc(/C=C/C(=O)OCC(=O)c2ccccc2OC)cc1OC`, the inhibition was 7.57%.

Take `COc1cccc(/C=C/c2ccc3ccccc3n2)c1OC(C)=O`: the inhibition is 11.5%.

For the molecule `Cn1cnnc1Sc1ccc(S(C)(=O)=O)cc1[N+](=O)[O-]`, the inhibition was 50.5% (active).

Take `CC(C)(C)NC(=O)CN(C(=O)c1csnn1)c1ccccc1-c1ccccc1`: the inhibition is 1.93%.

In the case of `Cc1c(/C=N\NC(=O)c2cc3ccccc3o2)c2ccccc2n1C`, the inhibition is 12.8%.

Take `CCn1c(=N)c(C(=O)NCCCOC)cc2c(=O)n3cccc(C)c3nc21`: the inhibition was 83.9% (active).

On to `CN(C(=O)CSc1nnc(-c2n[nH]c3ccccc23)o1)c1ccccc1`, for which the inhibition is -4.39%.

For the molecule `CCOc1ccc(CCNC(=O)C(CC)n2nc(C)n3c(cc4sccc43)c2=O)cc1OCC` (centres undefined), the inhibition is 7.91%.

On to `CC(=O)c1cccc(NC(=O)C2CCCN2S(=O)(=O)c2cccc3nsnc23)c1` (centres undefined), for which the inhibition is 33% (active).

Consider `Cc1cc(C(=O)NC2CCCc3c2cnn3-c2cccc(C)c2C)c(C)o1` (centres undefined), for which the inhibition was 9.36%.

Regarding `COC(=O)N/N=C/c1c[n+]([O-])c2ccccc2[n+]1[O-]`, the inhibition was 97.3% (active).

`COc1ccc2sc(-c3ccc(N(C)C)cc3)c(C#CCO)c2c1`: the inhibition is 14.2%.

For the molecule `COc1ccc(CCn2c(NCCCN3CCOCC3)nc3c2c(=O)[nH]c(=O)n3C)cc1`, the inhibition is -0.46%.

Take `N#C/C(=C1\CCCN1)c1nc(-c2ccccc2)cs1`: the inhibition is 10.3%.

Consider `CC(C)(C)NC(=O)Cn1cnc2cc([N+](=O)[O-])ccc2c1=O`, for which the inhibition is 73.7% (active).

As for `COc1cc2ccccc2cc1C(=O)Nc1ccc(N2CCOCC2)cc1`, the inhibition is 16.2%.

`O=C(Cc1ccccc1)N1CCN(S(=O)(=O)c2ccc([N+](=O)[O-])cc2)CC1`: the inhibition was 28.9% (active).

Regarding `COCCCNC(=S)NC(=O)c1ccc([N+](=O)[O-])cc1`, the inhibition was 29.9% (active).

Consider `Cc1cccc(NS(=O)(=O)c2cccc(C(=O)NNC(=O)c3ccccc3O)c2)c1`, for which the inhibition was 4.72%.

Regarding `Nc1nc(COC(=O)CCC(=O)c2ccc(Cl)cc2)nc(Nc2ccccc2)n1`, the inhibition is -0.94%.

With `Nc1[nH][nH]c(=O)c1N=Nc1ccc2c(c1)OCO2`, the inhibition is 52.9% (active).

Take `CCC(=O)N(C)C(c1ccccc1Cl)c1nnnn1-c1c(C)cccc1C` (centres undefined): the inhibition was 0.65%.

On to `O=C(N/N=C/c1c(Cl)[nH]c2ccccc12)c1sc2ccccc2c1Cl`, for which the inhibition was 16%.

In the case of `Cc1cc(=O)oc(C)c1C(=O)NCCN(C)Cc1ccccc1`, the inhibition is 4.29%.

`COc1ccc2oc(=O)c(C(=O)NCc3ccccn3)cc2c1`: the inhibition is 47.5% (active).

For `CSCCC(NC(=O)c1cc([N+](=O)[O-])cc([N+](=O)[O-])c1)c1nc2ccccc2[nH]1` (centres undefined), the inhibition is 24.7% (active).

For `S=c1[nH]nc(-c2cc(-c3ccccc3)n[nH]2)n1/N=C/c1c2ccccc2cc2ccccc12`, the inhibition was 6.53%.

For `CCOc1cc(/C=C(\C#N)c2nc(-c3cccs3)c(NC(C)=O)s2)ccc1O`, the inhibition is 2.21%.

Turning to `CC(=O)Oc1ccc(C(C)=O)c2c1OCCO2`, the inhibition is 0.1%.

For the molecule `CC(C)CC[n+]1ccn(C2=C([O-])c3ccccc3C(=O)/C2=N\S(=O)(=O)c2ccccc2)c1`, the inhibition is 100% (active).

On to `COc1ccccc1N1CC(C(=O)Nc2ccc(S(=O)(=O)N3CCOCC3)cc2)CC1=O` (centres undefined), for which the inhibition was 8.11%.

For the molecule `Cc1ccc(Nc2nc(CSc3nnnn3-c3ccccc3)cc(=O)[nH]2)cc1`, the inhibition is 1.23%.

As to `Cn1c(N)c(C(=O)COC(=O)c2ccc3ccccc3c2)c(=O)n(C)c1=O`, the inhibition is 9.11%.

For `O=C(CN1C(=O)c2cccc3cccc(c23)C1=O)N1CCCCC1`, the inhibition is 50% (active).

As to `O=C(Nc1nnc(C2=COCCO2)o1)c1ccc([N+](=O)[O-])s1`, the inhibition is 52.2% (active).

`CCOc1ccc(NC(=O)CCS(=O)(=O)c2cccc3nsnc23)cc1`: the inhibition was 35.3% (active).

With `c1ccc(-c2nc(NCc3ccco3)c3ccccc3n2)cc1`, the inhibition was 8.16%.

In the case of `O=C(Nc1ccc2sc3ccccc3c(=O)c2c1)c1ccccc1Cl`, the inhibition was -3.67%.

For `COc1ccc2[nH]c(=O)c(CNc3ccc(C)c(C)c3)cc2c1`, the inhibition was 33.7% (active).

Take `CC(NC(=O)c1cccc2ccccc12)c1ccc2c(c1)CCCC2` (centres undefined): the inhibition was 9.37%.

Consider `O=C(O)CCC(=O)Nc1nc2ccc([N+](=O)[O-])cc2s1`, for which the inhibition is 47.7% (active).

As for `COc1ccc(CCNC(=O)/C(C#N)=C2\N=C(NC(=O)c3cccs3)c3ccccc32)cc1`, the inhibition was 24% (active).

For `O=C(/C=C/c1ccco1)Nc1cccc(-c2nc3ccccc3[nH]2)c1`, the inhibition is 20.4% (active).

`C[n+]1ccccc1C1CCCC/C1=N\Nc1ccc([N+](=O)[O-])cc1[N+](=O)[O-]` (centres undefined): the inhibition is 9.46%.

For the molecule `O=C(Nc1ccccc1Cl)/C(Cl)=C(\Cl)S(=O)c1ccccc1` (centres undefined), the inhibition was -27.6%.

Regarding `Cc1ccc([C@@H]2CC=C(C(=O)O)[C@H](c3cccc(Cl)c3)N2S(=O)(=O)c2ccc(C)cc2)cc1`, the inhibition was 4.59%.

With `COc1ccc(N(C)C(=O)CCS(=O)(=O)c2cccc3nsnc23)cc1`, the inhibition was 56% (active).

Turning to `CCn1c(O)c(N=NC2=NC(=O)CS2)c2cc(C)ccc21`, the inhibition was 21.8% (active).

Regarding `N#Cc1nc(-c2cccc3ccccc23)oc1N`, the inhibition is -17.8%.

Turning to `O=C(Nc1cccc2cccnc12)c1cccc(N2C(=O)CCC2=O)c1`, the inhibition was 8.23%.

`COc1cccc(/C=N/NC(=O)c2[nH]nc3c2CCc2ccccc2-3)c1O`: the inhibition was -15.5%.

`Cc1oc2c(c1C(=O)N1CCOCC1)C(=O)c1ccccc1C2=O`: the inhibition is 104% (active).

For the molecule `Cc1cc(C)cc(NC(=O)C2CCCN2S(=O)(=O)c2cccc3cccnc23)c1` (centres undefined), the inhibition was -5.63%.

As to `O=C(NCc1ccco1)C1CCCN(S(=O)(=O)c2cccc3nonc23)C1` (centres undefined), the inhibition was 19.7% (active).

In the case of `Nc1nc(-c2sc3nc4c(cc3c2N)CCCC4)nc(N2CCOCC2)n1`, the inhibition is 16.2%.

Consider `Cc1ccc2c(c1)nnc1nnc(SCC(=O)O)n12`, for which the inhibition is 113% (active).

`C=CCn1c(SCC(=O)Nc2nc3ccccc3s2)nnc1-c1ccccc1O`: the inhibition is -0.28%.

Take `O=C(OC1CCOC1=O)c1ccc(-c2nc3ccccc3s2)s1` (centres undefined): the inhibition is 28.1% (active).
